The record followed here is PubChem BioAssay.

Activity calls are given as the source filed them.

A short description of assay [1]: small molecules captured by biotinylated probe aFSTL3 – biochemical, small-molecule microarray, fluorescence 635/667, stem cell growth factor project, primary screen (AID 1064).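 Further: measures binding of the biotinylated anti-FSTL3 antibody to printed compounds.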 The settings on record: higher = more signal.
A short description of assay [2]: binders from COS7 lysate, DM2A8 probe, primary screen, torsin A project, cell lysate, small-molecule microarray, fluorescence 635/667 (AID 1065). The settings on record: higher = more signal, COS7 lysate expressing mutant human TOR1A.
Assay [3] can be described thus: small molecules captured by biotinylated probe aFGF2 – biochemical, small-molecule microarray, fluorescence 635/667, stem cell growth factor project, primary screen (AID 1067).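 Further: measures binding of biotinylated aFGF2 protein to printed compounds on slides; z-score merges feature fluorescence and signal-to-noise across triplicate slides.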 The settings on record: higher = more signal.
Assay [4] in a line: small molecules captured by biotinylated probe aFGF10 – biochemical, small-molecule microarray, fluorescence 635/667, stem cell growth factor project, primary screen (AID 1071).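 Further: score merges 667 nm spot intensity and signal to noise from triplicate slides.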 The settings on record: higher = more signal.
In assay [5] the target is Neurogenic locus notch homolog protein 2 (Homo sapiens) (UniProt Q04721). Put plainly: small molecules binding Notch2 protein – biochemical, small-molecule microarray, 635 nm fluorescence, stem cell growth factors, primary screen (AID 1073). The settings on record: higher = more signal.
The target in assay [6] is Pro-neuregulin-1, membrane-bound isoform (Homo sapiens) (UniProt Q02297). Nature of the assay: small molecules binding neuregulin-1 protein – biochemical, small-molecule microarray, fluorescence 635/667, psychiatric disease protein project, primary screen (AID 1075).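 Further: score combines 667 nm spot fluorescence with signal to noise.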 The settings on record: NRG1 binding, 635 nm fluorescence, higher = more signal.
Assay [7] concerns Neuregulin-1 EGF-like domain. Nature of the assay: small molecules binding NRG1 EGF domain – biochemical, small-molecule microarray, 635 nm fluorescence, primary screen (AID 1081).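 Further: binding of the protein to compounds printed on small-molecule microarray slides.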 The settings on record: higher = more signal.
Assay [8] in a line: FRG1 expression reporter modulators in myotubes – cell-based, C2C12 myotubes, firefly/Renilla luciferase, luminescence, FRG1 inhibition for FSHD, primary screen (AID 1084). The settings on record: FRG1 promoter luciferase, higher = more signal, called active from +8 up or from −8 down.
Assay [9] is described as follows: small molecules captured by biotinylated probe aFST – biochemical, small-molecule microarray, fluorescence 635/667, stem cell growth factor project, primary screen (AID 1086).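 Further: score merges 667 nm fluorescence with signal-to-noise of each printed compound spot.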 The settings on record: higher = more signal.
Assay [10] in a line: binders of probe aHhip on microarray, primary screen, stem cell growth factor project, biochemical, small-molecule microarray, fluorescence 635/667 (AID 1087).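 Further: score merges spot fluorescence at 667nm with spot signal to noise ratio.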 The settings on record: higher = more signal.
Assay [11] relates to PRMT1 (protein arginine N-methyltransferase 1). Put plainly: small molecules binding arginine methyltransferase PRMT1 – biochemical, small-molecule microarray, 635 nm fluorescence, primary screen (AID 1088).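 Further: binding of Prmt1 protein to compounds spotted on small-molecule microarray slides.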 The settings on record: higher = more signal.
Assay [12] can be described thus: growth effects on S. cerevisiae YJM789 – YJM789 clinical isolate, OD600, 24 h, basal, primary screen (AID 1089).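 Further: growth of clinical yeast isolate S. cerevisiae YJM 789 seeded 1000 cells per well; test concentration not given here.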 The settings on record: higher = more signal, called active from +8 up or from −8 down.
Assay [13] is described as follows: S. pombe growth modifiers, basal conditions – strain 972, OD600, 24 h, no modulator, primary screen (AID 1090).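 Further: basal condition with compound alone and no growth modifier present; test concentration not given here.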 The settings on record: S. pombe 972 growth, higher = more signal, called active from +8 up or from −8 down.
Assay [14] in a line: budding yeast growth modifiers under rapamycin – strain BY4716, OD600, 96 h, primary screen (AID 1091). Further: test concentration not given here. The settings on record: S. cerevisiae BY4716 + rapamycin, higher = more signal, called active from +8 up or from −8 down.
In assay [15] the target is Torsin-1A-interacting protein 2 (Homo sapiens) (UniProt Q8NFQ8). Put plainly: small molecules binding lysate-expressed LULL1 – cell lysate, human LULL1 lysate, 635/667 nm fluorescence, primary screen (AID 1092).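 Further: probe is lysate of COS7 cells overexpressing human LULL1; score merges per-feature 667 nm fluorescence with signal-to-noise.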 The settings on record: small-molecule microarray, hLULL1 lysate binding, 635 nm fluorescence; higher = more signal.
A short description of assay [16]: optical density change of DRC41 E. coli – strain DRC41, OD650, 24 h, E. coli filamentation project, primary screen (AID 1093).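 Further: MC1000 strain lacking acrAB efflux and sulA so SOS filamentation is blocked; test concentration not given here.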 The settings on record: E. coli DRC41 growth, higher = more signal, called active from +8 up or from −8 down.
Assay [17] can be described thus: probe aLefty2 binding to arrayed compounds – biochemical, biotinylated probe, 635/667 nm fluorescence, primary screen (AID 1094).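 Further: score merges spot fluorescence near 667 nm with spot signal-to-noise ratio.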 The settings on record: small-molecule microarray, higher = more signal.
The subject of assay [18] is Noggin (protein binding on small-molecule microarray). Nature of the assay: small molecules binding Noggin protein – biochemical, 635/667 nm fluorescence, primary screen (AID 1095).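 Further: score merges 667 nm feature fluorescence with signal to noise over triplicate slides.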 The settings on record: 635 nm fluorescence, higher = more signal.
Assay [19] deals with Neurogenic locus notch homolog protein 3 (Homo sapiens) (UniProt Q9UM47). Nature of the assay: small molecules binding NOTCH3 protein – biochemical, 635/667 nm fluorescence, primary screen (AID 1096). The settings on record: small-molecule microarray, 635 nm fluorescence, higher = more signal.
A short description of assay [20]: probe aEGFR binding to arrayed compounds – biochemical, biotinylated probe, 635/667 nm fluorescence, primary screen (AID 1097).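 Further: probe is a biotinylated anti-EGFR antibody binding compounds printed on slides; score combines fluorescence near 667 nm and signal to noise of each spot.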 The settings on record: small-molecule microarray, higher = more signal.

Torsin-1A-interacting protein 2 (Homo sapiens), sequence (Q8NFQ8 whole entry, looked up): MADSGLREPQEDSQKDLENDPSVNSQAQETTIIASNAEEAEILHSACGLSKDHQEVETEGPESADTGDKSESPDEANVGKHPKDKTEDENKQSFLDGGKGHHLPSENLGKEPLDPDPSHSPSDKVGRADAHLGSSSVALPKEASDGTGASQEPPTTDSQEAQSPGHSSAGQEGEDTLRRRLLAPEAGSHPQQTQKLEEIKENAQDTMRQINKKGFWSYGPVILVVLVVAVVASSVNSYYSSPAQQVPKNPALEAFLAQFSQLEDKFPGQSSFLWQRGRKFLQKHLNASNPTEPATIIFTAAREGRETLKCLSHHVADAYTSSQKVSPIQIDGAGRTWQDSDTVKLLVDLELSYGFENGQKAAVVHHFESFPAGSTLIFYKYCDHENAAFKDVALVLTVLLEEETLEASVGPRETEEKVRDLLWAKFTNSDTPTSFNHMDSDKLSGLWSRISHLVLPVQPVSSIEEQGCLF
Neurogenic locus notch homolog protein 2 (Homo sapiens), sequence (Q04721 whole entry, looked up, canonical isoform): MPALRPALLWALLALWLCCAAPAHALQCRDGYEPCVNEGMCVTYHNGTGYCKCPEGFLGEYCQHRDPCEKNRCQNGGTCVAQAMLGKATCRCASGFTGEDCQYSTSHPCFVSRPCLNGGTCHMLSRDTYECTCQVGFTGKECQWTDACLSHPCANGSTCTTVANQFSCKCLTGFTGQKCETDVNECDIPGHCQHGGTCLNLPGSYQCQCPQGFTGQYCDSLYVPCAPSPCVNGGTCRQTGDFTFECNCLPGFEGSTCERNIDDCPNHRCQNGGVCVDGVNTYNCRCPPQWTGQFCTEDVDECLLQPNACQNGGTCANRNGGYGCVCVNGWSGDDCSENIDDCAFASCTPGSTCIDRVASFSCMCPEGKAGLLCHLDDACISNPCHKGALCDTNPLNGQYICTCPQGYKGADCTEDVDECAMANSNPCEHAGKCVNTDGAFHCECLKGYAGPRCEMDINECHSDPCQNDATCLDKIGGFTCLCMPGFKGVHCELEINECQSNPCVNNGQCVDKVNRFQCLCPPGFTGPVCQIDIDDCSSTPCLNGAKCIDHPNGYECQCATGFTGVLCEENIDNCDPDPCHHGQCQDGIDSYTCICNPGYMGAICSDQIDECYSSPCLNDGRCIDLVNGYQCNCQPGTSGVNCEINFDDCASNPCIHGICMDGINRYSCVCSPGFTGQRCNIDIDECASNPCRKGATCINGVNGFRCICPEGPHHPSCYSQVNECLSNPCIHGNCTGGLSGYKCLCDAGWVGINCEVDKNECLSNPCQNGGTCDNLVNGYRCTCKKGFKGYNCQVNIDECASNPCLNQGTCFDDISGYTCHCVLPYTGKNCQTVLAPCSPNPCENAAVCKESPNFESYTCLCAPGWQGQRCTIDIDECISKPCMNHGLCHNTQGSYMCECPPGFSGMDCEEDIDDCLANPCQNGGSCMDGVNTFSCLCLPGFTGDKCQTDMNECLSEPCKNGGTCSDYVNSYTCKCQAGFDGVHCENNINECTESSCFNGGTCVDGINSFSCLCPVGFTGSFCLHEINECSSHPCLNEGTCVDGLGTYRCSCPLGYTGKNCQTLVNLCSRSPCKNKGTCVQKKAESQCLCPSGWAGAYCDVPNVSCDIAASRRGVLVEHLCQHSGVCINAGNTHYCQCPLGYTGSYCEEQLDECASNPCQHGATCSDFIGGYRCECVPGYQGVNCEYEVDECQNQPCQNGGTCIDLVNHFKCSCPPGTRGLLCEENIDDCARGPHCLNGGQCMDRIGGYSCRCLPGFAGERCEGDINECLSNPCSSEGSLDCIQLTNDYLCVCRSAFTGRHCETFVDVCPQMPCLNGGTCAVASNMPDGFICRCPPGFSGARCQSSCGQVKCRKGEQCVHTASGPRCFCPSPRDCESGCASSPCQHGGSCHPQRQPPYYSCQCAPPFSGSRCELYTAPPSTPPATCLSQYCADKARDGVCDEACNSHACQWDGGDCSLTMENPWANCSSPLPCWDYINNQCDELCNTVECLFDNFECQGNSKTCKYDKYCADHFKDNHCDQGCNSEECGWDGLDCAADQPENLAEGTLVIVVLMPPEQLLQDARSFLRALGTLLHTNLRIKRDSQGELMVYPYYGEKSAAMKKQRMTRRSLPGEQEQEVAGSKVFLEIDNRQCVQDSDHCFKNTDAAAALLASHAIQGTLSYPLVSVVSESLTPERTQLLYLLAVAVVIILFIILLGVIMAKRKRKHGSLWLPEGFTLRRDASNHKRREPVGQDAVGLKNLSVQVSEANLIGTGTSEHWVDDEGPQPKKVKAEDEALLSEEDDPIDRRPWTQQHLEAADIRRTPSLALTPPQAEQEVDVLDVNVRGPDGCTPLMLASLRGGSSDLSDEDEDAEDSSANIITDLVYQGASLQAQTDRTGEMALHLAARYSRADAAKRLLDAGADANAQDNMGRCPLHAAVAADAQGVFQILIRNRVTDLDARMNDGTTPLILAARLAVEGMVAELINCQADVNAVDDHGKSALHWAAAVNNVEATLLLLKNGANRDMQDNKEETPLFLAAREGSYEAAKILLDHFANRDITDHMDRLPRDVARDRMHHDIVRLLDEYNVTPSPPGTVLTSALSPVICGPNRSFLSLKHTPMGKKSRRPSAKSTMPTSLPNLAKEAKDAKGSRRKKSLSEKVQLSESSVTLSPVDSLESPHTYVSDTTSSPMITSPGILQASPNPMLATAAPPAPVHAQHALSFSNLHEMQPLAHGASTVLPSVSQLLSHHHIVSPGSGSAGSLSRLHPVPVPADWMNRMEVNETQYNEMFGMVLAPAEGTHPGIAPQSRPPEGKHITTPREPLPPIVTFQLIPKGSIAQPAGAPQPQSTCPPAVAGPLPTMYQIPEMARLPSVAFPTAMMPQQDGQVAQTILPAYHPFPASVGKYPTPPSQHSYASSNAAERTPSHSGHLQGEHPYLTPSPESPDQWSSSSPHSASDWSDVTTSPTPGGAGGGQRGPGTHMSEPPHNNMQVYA
Pro-neuregulin-1, membrane-bound isoform (Homo sapiens), sequence (Q02297 whole entry, looked up, the tested form may be a part, canonical isoform): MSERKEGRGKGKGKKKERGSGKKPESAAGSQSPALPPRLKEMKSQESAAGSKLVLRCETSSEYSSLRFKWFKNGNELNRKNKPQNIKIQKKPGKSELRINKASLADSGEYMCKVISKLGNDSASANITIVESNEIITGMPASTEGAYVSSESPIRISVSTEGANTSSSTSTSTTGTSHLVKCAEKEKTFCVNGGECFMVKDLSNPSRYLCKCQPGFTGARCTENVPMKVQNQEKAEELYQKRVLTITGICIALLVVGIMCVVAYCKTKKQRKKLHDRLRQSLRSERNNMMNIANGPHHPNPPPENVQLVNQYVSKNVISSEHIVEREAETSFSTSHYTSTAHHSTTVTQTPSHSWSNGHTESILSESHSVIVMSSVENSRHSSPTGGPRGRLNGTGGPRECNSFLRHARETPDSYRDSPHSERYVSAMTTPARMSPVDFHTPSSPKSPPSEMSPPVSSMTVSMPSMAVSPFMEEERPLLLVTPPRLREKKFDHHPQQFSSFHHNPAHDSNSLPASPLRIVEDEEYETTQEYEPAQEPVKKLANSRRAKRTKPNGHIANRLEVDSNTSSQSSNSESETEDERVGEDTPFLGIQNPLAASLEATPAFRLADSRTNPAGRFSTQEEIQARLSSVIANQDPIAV

Take `CC=CC1=C(CO)C(=O)[C@@H]2O[C@@H]2C1=O`: the composite z-score in assay [1] is -0.538; in [2], -0.45; in [3] it was -0.093; in assay [4] it was 0.0736; in assay [5], -0.126; in assay [6], -0.719. Also, the composite z-score in assay [7] is 0.687; in assay [9], -0.212; in assay [10], -0.0994; in assay [11], 0.114; in assay [15] it was -1.02; in [17] it was -0.199. Also, the composite z-score amounted to 1.58 in assay [18], 0.406 in assay [19] and 0.0083 in assay [20]. The z-score is -0.078 (inactive) in assay [8]; -0.767 (inactive) in [12]; -0.738 (inactive) in assay [13]; -0.624 (inactive) in [14]; 0.199 (inactive) in [16].

In the case of `CCN1C(=O)[C@H]2[C@H]3[C@H](O)[C@H](O)CC(=NOCC(C)C)[C@@H]3CC[C@H]2C1=O`, the composite z-score is -0.596 in assay [1]; 0.217 in assay [2]; -0.142 in assay [3]; 0.361 in [4]; 1.23 in assay [5]; 0.42 in assay [6]. For the same molecule, the composite z-score is 0.336 in assay [7]; 0.124 in assay [9]; 0.465 in [10]; 1.55 in [11]; 2.08 in assay [15]; -0.0898 in [17]. The composite z-score in assay [18] worked out at 1.11; in assay [19] it was 1.12; in assay [20], 0.051. Also, the z-score was 0.0163 (inactive) in assay [8]; -0.132 (inactive) in assay [12]; -0.666 (inactive) in assay [13]; -0.242 (inactive) in [14]; -0.637 (inactive) in assay [16].

`CC(C)=NO[C@H](C)c1cn([C@H](CO)Cc2ccccc2)nn1`: the composite z-score in assay [1] is -0.125; in [2], 0.364; in [3], -0.0737; in [4], -0.116; in assay [5], 0.0781; in assay [6], 0.274. For the same molecule, the composite z-score in [7] was 0.316; in assay [9], 0.0676; in assay [10] it was 0.0972; in assay [11], 0.325; in [15] it was 1.09; in [17], -0.166. For the same molecule, the composite z-score in assay [18] is -0.0003; in [19] it was 0.104; in assay [20] it was -0.0406. Also, the z-score is -0.266 (inactive) in assay [8]; -0.43 (inactive) in assay [12]; -0.594 (inactive) in assay [13]; 0.245 (inactive) in assay [14]; 0.208 (inactive) in assay [16].

For the molecule `COc1ccc(COC(=O)NN=C2C[C@@H](O)[C@@H](O)[C@@H]3[C@@H]4C(=O)N(Cc5ccccc5)C(=O)[C@@H]4CC[C@H]23)cc1`, the composite z-score in assay [1] was 1.51; in [2], 0.111; in assay [3] it was -0.0574; in [4], 0.009; in [5], -0.234; in assay [6] it was -0.318. Further, the composite z-score in assay [7] was -0.411; in [9], 1.39; in [10], -0.284; in assay [11], 0.413; in assay [15], 0.739; in assay [17], 0.287. The composite z-score is -1.24 in [18], -0.0524 in [19] and -0.13 in assay [20]. The z-score in [8] was 0.319 (inactive); in assay [12], -0.457 (inactive); in assay [13], -0.619 (inactive); in assay [14] it was -1.17 (inactive); in assay [16] it was -0.289 (inactive).

Turning to `Cc1cc2c(nc1C)CCCCN2CC(C)ON=C1[C@H]2CCn3c(=O)n(-c4ccccc4)c(=O)n3[C@H]2[C@H](O)[C@@H]2O[C@H]12` (stereo not given in full), the composite z-score in assay [1] is -0.455; in assay [2], 0.288; in assay [3], 0.0051; in [4] it was 0.756; in assay [5], 0.942; in assay [6], -0.349. The composite z-score in assay [7] was 0.8; in [9] it was 0.557; in assay [10] it was -0.0346; in [11], 0.208; in [15] it was 0.998; in assay [17], 0.106. Further, the composite z-score was 0.439 in assay [18], 0.258 in assay [19] and -0.0922 in assay [20]. Also, the z-score in assay [8] was -0.446 (inactive); in [12] it was 0.678 (inactive); in assay [13], -0.167 (inactive); in [14] it was 0.103 (inactive); in [16], 0.777 (inactive).
